Screens: PubChem BioAssay, National Center for Advancing Translational Sciences (NCATS)
Compounds with a hit are over-represented: about 9.2% of the library has one in this group of screens.
NPC1 prom act – activates the NPC1 promoter; Huh7 NPC1 promoter luciferase reporter, 24 h; Potency, µM (top dose mostly 9.22 µM), without a hit: top-dose activation, most hits filed as activators; 2.4% of 320,000 active; AID 485313; also: % of control where 0% means no effect; nearly all actives have a fitted effect of over 60% in size
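Stably transfected Huh7 (NPC1 promoter→luciferase), 1500 cells/well in Opti-MEM + 10% FBS, 2 h settle, then compound 24 h at 37 °C. Luminescence after 10 min with Amplite reagent.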
Rab9 prom act – Rab9 promoter activation; Huh7 Rab9 promoter-luciferase reporter, luminescence, 24 h; Potency, µM (highest dose often 9.22 µM), for inactives: at the top dose activation, negative = inhibition, actives largely listed as activators; 2.8% of 320,000 active; AID 485297; also: % of control where 0% means no effect; nearly all actives have a fitted effect of over 60% in size
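Rab9 promoter-driven luciferase in stably transfected Huh7 cells; 1500 cells/well rested 2 h, exposed to compound in DMSO for 24 h at 37 °C, 5% CO2. Luminescence read 10 min after adding luciferase reagent at ambient temperature.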
ELG1 DNA repair – blocks ELG1-dependent DNA repair in HEK293T cells. HEK293T ELG1-luciferase reporter, luminescence, 16 h; DNA damage induced by 5-fluorouridine. AID 504467. Potency, µM (series often up to 46.1 µM), inactives show top-dose activity change, negative = inhibition, usual class: inhibitors. 2.3% of 330,000 active; also: % is scaled to controls: 0 for no effect and ±100 for the full control effect; nearly all actives have a fitted effect of over 55% in size
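In this reporter screen, reduction of luminescence relative to DMSO vehicle indicated activity. Compounds and 5-fluorouridine were added together to 2,000 cells per well, incubated for 16 hr at 37 °C, then developed with ONE-Glo.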
SMN2 splice up – SMN2 splice variant enhancement; HEK293 SMN2-luciferase splicing reporter, luminescence, 30-36 h; Potency, µM (titrated, usually from 46.1 µM), inactives show at the top dose activity change, positive = activation, hits mostly activators; 2.8% of 210,000 active; also: % of control where 0% means no effect; nearly all actives have a fitted effect of over 55% in size
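HEK293 cells carry an SMN2 […]–luciferase reporter in which exon 7 inclusion puts luciferase in frame. Cells were plated 10-12 h before compound addition, then incubated 30-36 h at 37C. ONE-Glo luminescence was read; sodium butyrate at 4.5 mM final served as control.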
ELG1 genotoxic – inducers of genotoxicity in HEK293T ELG1-luciferase cells; HEK293T ELG1-luciferase reporter, luminescence, 16 h; Potency, µM (highest dose often 46 µM), inactives show at the top dose activity change, positive = activation, usual class: activators; 1.3% of 330,000 active; AID 504466; also: % of control where 0% means no effect; nearly all actives have a fitted effect of over 60% in size
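HEK293T cells expressing luciferase-tagged ELG1 were treated with compound or DMSO for 16 hr at 37°C. Luciferase activity was then read after 30 min with ONE-Glo at room temperature; rising signal flags genetic stress.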
FLuc counter – counter-screen for miR-21 project: firefly luciferase inhibitors or activators; Potency, µM (highest dose often 57.5 µM), without a hit: top-dose activity change, negative = inhibition, hits mostly inhibitors; 6.9% of 360,000 active; P08659; purified FLuc, Km substrates, luminescence inhibition; AID 588342;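 also: plate controls were vehicle for no effect and reference inhibitor for full effect; nearly all actives have a fitted effect of over 55% in size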
Target sequence (P08659 whole entry, looked up): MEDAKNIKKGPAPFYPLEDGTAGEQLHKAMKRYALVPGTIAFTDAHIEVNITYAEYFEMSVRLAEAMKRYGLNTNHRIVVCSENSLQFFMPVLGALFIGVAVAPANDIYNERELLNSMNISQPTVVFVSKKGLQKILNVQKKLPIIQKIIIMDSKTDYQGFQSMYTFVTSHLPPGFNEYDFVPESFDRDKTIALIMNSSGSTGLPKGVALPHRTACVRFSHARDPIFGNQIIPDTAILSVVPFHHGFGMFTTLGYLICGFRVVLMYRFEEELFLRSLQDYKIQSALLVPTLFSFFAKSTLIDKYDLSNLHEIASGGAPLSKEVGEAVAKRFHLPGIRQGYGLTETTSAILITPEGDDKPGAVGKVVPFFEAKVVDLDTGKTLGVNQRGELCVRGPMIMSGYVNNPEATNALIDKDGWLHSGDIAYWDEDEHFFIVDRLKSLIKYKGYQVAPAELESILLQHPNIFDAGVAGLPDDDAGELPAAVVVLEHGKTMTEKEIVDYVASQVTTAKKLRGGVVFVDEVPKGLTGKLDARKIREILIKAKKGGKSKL
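Purified P. pyralis luciferase (10nM final) with 10uM D-luciferin and 10uM ATP (Km levels) in 50mM Tris acetate pH 7.5, 10mM Mg acetate, 0.01% Tween-20, 0.05% BSA; qHTS 6-point titration, ~60 µM downward; luminescence read.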
Starred values were filed as active, the others as inactive; u = inconclusive; x = no result shown; [ ] = another dose, or the depositor's remark. Calls follow the shape of the dose curve; as a rule, active = well fitted curve in the direction sought with a large enough effect; inconclusive = small, poorly fitted or top-dose-only effect, or another doubt; inactive = no such curve, though single readings can be large; an effect the other way counts as inactive or inconclusive. Potency is read from the fitted curve at half-maximal effect.

SMILES | NPC1 prom act | Rab9 prom act | ELG1 DNA repair | SMN2 splice up | ELG1 genotoxic | FLuc counter
Clc1ccc(CSc2nnc(-c3ccc4c(c3)OCO4)o2)cc1 | 3% | -2% | 0% | -10% | 0% | u
O=C(Nc1cccc(-c2ccc(N3CCOCC3)nn2)c1)c1ccc([N+](=O)[O-])cc1 | 3.5µM* | 2.5µM* | u | x | u | 2.4µM*
O=C(CN1C(=O)NC2(CCCC2)C1=O)Oc1ccc2ccc(=O)oc2c1 | -2% | -6% | 18% | x | -2% | -1%
CCOC(=O)c1ccccc1NC(=O)Cn1nnc2sc3c(c2c1=O)CCCC3 | x | x | x | -1% | x | -10%
COCCCNC(=O)CCC(=O)N1Cc2ccccc2Oc2ncccc21 | x | x | x | x | x | 2%
COc1cc(OC)cc(C(=O)Nc2ccc(-n3cnnn3)c(C)c2)c1 | u | u | u | 23% | u | 15µM*
CC(C)Cc1ccc(-c2cc(=O)[nH][nH]2)cc1 | 0% | 17% | 9% | 0% | 4% | 17µM*
Cc1ccc(NS(=O)(=O)c2cccc(C(=O)Nc3cc(C)on3)c2)cc1 | -2% | -5% | 21µM* | -34% | -3% | -1%
CCOc1ccc2ccccc2c1/C=N\NC(=O)c1ccc([N+](=O)[O-])cc1 | 0% | -1% | u | x | 3% | 9.5µM*
O=C(NCCc1ccccn1)c1cc(-c2cccc3ccccc23)nc2ccccc12 | -1% | 0% | 23µM* | -6% | -10% | -2%
O=C(Nc1ccc([N+](=O)[O-])cn1)c1cc(-c2cccc(Cl)c2)nc2ccccc12 | -2% | -2% | -19% | 1% | -7% | -19%
Cc1ccc(S(=O)(=O)Nc2ccc(C(=O)Nc3cc(C)on3)cc2)cc1 | -9% | 0% | -11% | 3% | -2% | 2%
Cc1ccc(CNC(=O)c2cc(Sc3ccc(F)cc3F)nc3ccccc23)cc1 | x | x | x | x | x | 0%
Cc1nonc1C1CCCN1C(=O)c1cc(COc2ccc(F)cc2F)on1 (stereo unspecified) | u | 2.2µM* | u | x | u | 9.5µM*
CCn1c(C)nc2cc(C(=O)NNC(=S)Nc3ccc(Cl)cc3)ccc21 | 8% | 15% | 11% | x | 3% | u
CC(=O)Nc1ccc(SCC(=O)c2cc(C)n(CC(F)(F)F)c2C)cc1 | 3.2µM* | 2.8µM* | u | -5% | u | -17%
COc1ccc(/C=C/C(=O)c2ccc3c(c2)OCO3)c(OC)c1 | 3.2µM* | 2.8µM* | u | 16µM* | 5.8µM* | 2.1µM*
COc1ccc(NC(=O)c2cnc3cc(C)ccn3c2=O)c(OC)c1 | x | x | x | -4% | x | -2%
CC(=O)Nc1cccc(NC(=O)CSc2ccc(-c3ccco3)nn2)c1 | -1% | 9% | 3% | x | 10% | u
Cc1ccnc(NC(=O)c2cccc(NC(=O)CC3SC(N4CCCCC4)=NC3=O)c2)c1 (stereo unspecified) | 4% | 17% | u | x | 3% | 12µM*
CCN(CC)S(=O)(=O)c1cc(NC(=O)c2ccc(Br)s2)ccc1C | 20% | 1% | u | -12% | 5% | 12µM*
COc1cc(NC(=O)c2cc3c(C)nc4ccccc4c3o2)cc(OC)c1OC | 1% | -3% | 7.3µM* | 1% | -7% | -17%
O=C(O)[C@H]1CCCC[C@@H]1c1c2ccc(=O)c(O)c-2oc2c(O)c(O)ccc12 | x | x | x | -2%[9.22 µM] | x | x
Cc1cc(C(=O)OCC(=O)c2ccccc2)c2ccccc2n1 | -6% | -3% | 4% | x | 3% | u
Cc1c(C(=O)NCCc2ccccc2)oc2ccccc12 | 0.79µM* | 0.71µM* | u | x | 2.1µM* | 2.1µM*
SMILES | NPC1 prom act | Rab9 prom act | ELG1 DNA repair | SMN2 splice up | ELG1 genotoxic | FLuc counter
Cc1coc2cc3oc(=O)c(CCC(=O)NCC(=O)O)c(C)c3cc12 | 2% | 6% | -5% | x | 2% | -16%
O=C(Nc1ccncc1)c1cccs1 | -1% | 3% | u | 14% | -1% | 3%
COc1cc(NC(=O)C2=C(N3CCOCC3)/C(=C\c3ccc(Br)cc3)CC2)cc(OC)c1OC | -3% | 3% | 18µM* | 16% | -6% | -2%
O=C(Nc1ccc(Cl)cc1)Nc1nc(-c2ccccc2O)cs1 | -2% | 2% | u | x | 0% | -5%
COc1cc(NC(=O)COc2c(C)cc(C)cc2[N+](=O)[O-])c(OC)cc1Cl | -1% | -2% | u | 1% | -1% | 6%
COc1ccc(OCc2cc(C(=O)NCC3CCOCC3)no2)c(Cl)c1 | u | u | u | x | u | 13µM*
COc1cccc(NC(=O)CNC(=O)[C@@H]2Cc3ccccc3CN2C(=O)OC(C)(C)C)c1 | -8% | -4% | 1% | x | -2% | 1%
CN1/C(=C/c2cc[n+](C)c3ccccc23)C=Cc2ccccc21 | -43% | -39% | 1.3µM* | -90% | -21% | 13µM*
CCN(CC)S(=O)(=O)c1cc(NC(=O)CCCOc2ccc(C(C)=O)cc2)ccc1C | -8% | -16% | 16µM* | -68% | 2% | -1%
CCCOc1ccccc1/C=C1\SC(N)=NC1=O | 9% | -3% | u | x | -15% | 4%
Cc1ccc(N(CC(=O)NC2CCCCC2)C(=O)CCC(=O)Nc2nccs2)cc1 | 0% | 7% | -5% | x | 7% | 1%
COc1cccc(C2C(C(=O)Nc3cccnc3)=C(C)Nc3nc(SCc4ccccc4)nn32)c1 (stereo unspecified) | x | x | x | -3% | x | 0%
Cc1nnc2ccc(-c3ccc(NS(=O)(=O)c4ccc(F)cc4F)cc3)nn12 | -4% | -4% | u | x | 21µM* | 0%
Cc1cc(-c2ccc([N+](=O)[O-])cc2)nc2ccccc12 | 1% | 1% | 24% | u | 8% | u
O=C(NC(Cc1ccccc1)C(=O)N1CCN(c2ccccc2O)CC1)c1ccccc1 (stereo unspecified) | -4% | -2% | u | x | -28% | 4%
COc1cccc(NC(=O)Cn2c(=O)n(Cc3ccc4c(c3)OCO4)c(=O)c3oc4ccccc4c32)c1 | x | x | x | x | x | -2%
CN(Cc1ccccc1)C(=O)c1ccc(NC(=O)Cc2cccc(NC(=O)C3CCCN(C(=O)C4CCCC4)C3)c2)cc1 (stereo unspecified) | 4% | -9% | u | x | -4% | -16%
O=C(CSc1nc2ccccc2s1)N1CCCCC1 | 2.8µM* | 3.5µM* | u | 20µM* | u | 24µM*
CCOc1ccc(CNC(=O)Cn2ncc3c(=O)oc4ccc(C)cc4c32)cc1 | x | x | x | -5% | x | -6%
COC(=O)c1ccc(CSc2nnc(C)s2)cc1 | u | 3.5µM* | u | 25µM* | 27% | u
COc1ccc(-c2ccc3ccccc3n2)cc1OC | 2.2µM* | 2µM* | u | 14µM* | 4.1µM* | 11µM*
Cc1ccc(-c2cc(=O)[nH][nH]2)c(C)c1 | 1% | -10% | 2% | 12% | -3% | 0%
COc1cc(Cl)c(C)cc1NC(=O)c1c(C)oc2nc(C)nc(N3CCCC3)c12 | x | x | x | x | x | 60%
O=C(Nc1ccc(S(=O)(=O)N2CCCC2)cc1)c1ccc2c(=O)n3c(nc2c1)CCCCC3 | -7% | -18% | 10µM* | -61% | -4% | 1%
Cc1cc2oc(=O)cc(CN(C)Cc3cccc(F)c3)c2cc1Cl | 1% | -4%[1.84 µM] | 2% | x | 3% | -6%
